The results in this text go back to PubChem BioAssay AID686922 (National Center for Advancing Translational Sciences (NCATS), 2013).

“And” between values parts separate entries of the source, which are not always exact repeats. Identical values can stand only once. Inconclusive results are not listed. Unmarked numbers belong to inactive results. The source made the active and inactive calls. Calls follow the shape of the dose curve; as a rule, active = well fitted inhibition curve with a large enough effect; inconclusive = small, poorly fitted or top-dose-only effect; inactive = no such curve, though single readings can be large or run the other way.

The experiment is described as follows: qHTS screen for inhibitors of ELG1-dependent DNA repair in human embryonic kidney (HEK293T) cells expressing luciferase-tagged ELG1: MMS Viability Assay for probe SAR. The settings on record: HEK293T ELG1-luc + MMS viability, CellTiter-Glo, 16 h; series mostly up to 46.1 µM; activity change, negative = lower viability: at the top concentration. An excerpt: Cancer cells divide rapidly compared to normal cells in the body. During cell division, cancer cells need to duplicate their genome by DNA replication. The failure of genome duplication leads to cancer cells' death. Therefore, inhibitors of DNA replication could specifically kill cancer cells. Based on this concept, many chemotherapeutic agents were developed and have been used to treat cancer patients. However, there are a limited number of agents available in the clinical setting, and some of those that do exist have low efficacy and severe side effects. Therefore, if we can find the compounds that effectively block DNA replication either by directly damaging DNA or by inhibiting other cellular mechanisms, the options for cancer treatment will be broadened. With this in mind, we developed a quantitative high-throughput ELG1-luciferase reporter gene assay. Small molecules that specifically block ELG1 function in response to DNA damage can be identified by monitoring the suppression of luciferase activity. Since ELG1 defines a pathway for repairing DNA damage, agents blocking ELG1 function can be used to sensitize cancer cells to chemotherapeutic agents whose mechanism of action involves the induction of DNA damage. Cytotoxicity of the active compounds in the ELG1 qHTS assay with MMS stimulation (AID 493125) was assessed using the CellTiter-Glo Luminescent Cell Viability Assay kit (Promega, USA). CellTiter-Glo measures the intracellular ATP present in metabolically active cells using Ultra-Glo as the luciferase to detect ATP levels. In brief, the luciferase in the buffer catalyzes the oxidation of luciferin to oxyluciferin and light which is dependent on ATP. […] DMSO and wells with media alone were used as positive and negative controls, respectively. Inactivity to this assay is the desirable outcome. NIH Molecular Libraries Probe Production Network [MLPCN] NIH Chemical Genomics Center [NCGC] MLPCN Grant: R03 MH092164 Assay Provider: Kyungjae Myung, NHGRI, NIH
ELG1-luc HEK293T cells will be seeded in 1536-well plates at a density of 2,000 cells/well. Approximately 5 hours after plating, compounds will be added to the plate by pin tool transfer and MMS will be added by FRD dispenser (final concentration of MMS = 10 µM). 16 hours following the addition of the compounds, cell viability will be measured using CellTiter Glo.
As for `COc1cc(Nc2nc(-c3ccncc3)nc3ccccc23)ccc1F`, the Potency is 23.5 µM (active) and 20.9 µM (active).

Turning to `Fc1cc(Nc2nc(-c3ccncc3)nc3ccccc23)ccc1-c1cc(F)c(F)c(F)c1`, the “activity change, negative = lower viability” value is 4.68%.

For the compound `Fc1cc(Nc2nc(-c3ccncc3)nc3ccccc23)ccc1-c1cccnc1`, the “activity change, negative = lower viability” value is 1.55%.

Consider `Fc1ccc(-c2nc(-c3ccncc3)nc3ccccc23)cc1F`, for which the “activity change, negative = lower viability” value is -13.7%.

Turning to `Fc1ccc(Nc2nc(-c3ccncc3Cl)nc3ccccc23)cc1F`, the “activity change, negative = lower viability” value was -3.34%.

Regarding `O=[N+]([O-])c1ccc(-c2nc(Nc3ccc(F)c(F)c3)c3ccccc3n2)cc1`, the “activity change, negative = lower viability” value is -10.1%.

As to `Fc1cc(Nc2nc(-c3ccncc3)nc3ccccc23)ccc1C(F)(F)F`, the Potency is 7.43 µM (active) and 16.6 µM (active).

As for `Fc1cc(Nc2nc(-c3ccncc3)nc3ccccc23)ccc1-c1cn[nH]c1`, the “activity change, negative = lower viability” value is -4.27%.
